Test results as given in PubChem BioAssay (NCI).
Compounds without any hit were thinned out: in the full panel of roughly 79,000, 15% have a hit. Activity calls are given as the source filed them. No stated cut-off is given here; in the data, active means growth inhibition above about 70%; inactive means the rest.

Columns and labels:
[1] = NCI Yeast Anticancer Drug Screen. Data for the rad52 strain (AID 147);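 further: 0% = growth of vehicle-treated control cultures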; details: S. cerevisiae rad52 mutant growth inhibition, active compounds read high
Method in brief: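 Vehicle-treated cultures served as the reference for growth inhibition of compound-exposed yeast bearing a DNA repair mutation.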

[2] = NCI Yeast Anticancer Drug Screen. Data for the wt1 strain (AID 149);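 further: 0% = growth of vehicle-treated wt1 cultures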; details: S. cerevisiae wt1 strain (SPY 50644) growth inhibition, active compounds read high
Method in brief: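 Yeast wt1 strain exposed to compounds; growth inhibition measured relative to vehicle-treated controls.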

[3] = NCI Yeast Anticancer Drug Screen. Data for the rad50EPP+ strain (AID 151);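 further: 0% = growth of vehicle-treated control cultures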; details: S. cerevisiae rad50 mutant strain, active compounds read high
Method in brief: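 In this screen, rad50EPP+ yeast were exposed to compounds. Growth inhibition was scored against vehicle-treated controls.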

[4] = NCI Yeast Anticancer Drug Screen. Data for the mgt1 strain (AID 153); details: S. cerevisiae mgt1 mutant growth inhibition, active compounds read high
Method in brief: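 mgt1 strain exposed; growth vs vehicle control recorded as inhibition.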

[5] = NCI Yeast Anticancer Drug Screen. Data for the rad50 strain (AID 155);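 further: 0% = growth of vehicle-only cultures of the same strain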; details: S. cerevisiae rad50 strain growth inhibition, active compounds read high
Method in brief: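 Yeast carrying a defined DNA repair defect were exposed to test compounds, and growth was compared with vehicle-treated controls to give percent inhibition.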

[6] = NCI Yeast Anticancer Drug Screen. Data for the mec2-1 strain (AID 157); details: S. cerevisiae mec2-1 strain, active compounds read high
Method in brief: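 Vehicle-treated cultures served as reference for growth inhibition of compound-exposed mec2-1 yeast.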

[7] = NCI Yeast Anticancer Drug Screen. Data for the rad14 strain (AID 159);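 further: 0% = growth of vehicle-treated control cultures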; details: S. cerevisiae rad14 strain growth inhibition, active compounds read high
Method in brief: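 Yeast cells carrying a defined DNA-repair defect were exposed to compounds, and growth inhibition was calculated relative to vehicle-treated control cultures.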

[8] = NCI Yeast Anticancer Drug Screen. Data for the sgs1 mgt1 strain (AID 161);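 further: 0% = growth of cultures given vehicle only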; details: S. cerevisiae sgs1 mgt1 strain, active compounds read high
Method in brief: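 Inhibition of yeast growth, normalised to vehicle-treated controls, is reported for a strain bearing genetic alterations in DNA damage repair.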

[9] = NCI Yeast Anticancer Drug Screen. Data for the CLN2oe strain (AID 163);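 further: 0% = growth of vehicle-only control cultures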; details: S. cerevisiae CLN2oe strain, active compounds read high
Method in brief: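 Inhibition relative to vehicle-treated yeast is reported. Cells: strain with genetic alteration in cell-cycle control, grown with compound.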

[10] = NCI Yeast Anticancer Drug Screen. Data for the cln2 rad14 strain (AID 165);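 further: 0% = growth equal to vehicle treated cultures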; details: S. cerevisiae cln2 rad14 strain, active compounds read high
Method in brief: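 Each compound was tested on cln2 rad14 yeast. Inhibition of growth was calculated against vehicle-exposed controls.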

[11] = NCI Yeast Anticancer Drug Screen. Data for the bub3 strain (AID 167); details: S. cerevisiae bub3 mutant strain, active compounds read high
Method in brief: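 Compounds were applied to a genetically altered yeast strain carrying a cell-cycle control defect. Growth inhibition was scored against vehicle-treated controls.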

[12] = NCI Yeast Anticancer Drug Screen. Data for the wt2 strain (AID 169);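 further: 0% = growth of vehicle-treated yeast cultures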; details: S. cerevisiae wt2 strain growth inhibition, active compounds read high
Method in brief: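 Inhibition of yeast growth was determined after compound treatment, normalised to controls receiving only vehicle.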

[13] = NCI Yeast Anticancer Drug Screen. Data for the mlh1 strain (AID 171);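 further: 0% = growth of vehicle-treated control cultures of the same strain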; details: S. cerevisiae mlh1 strain growth inhibition, active compounds read high
Method in brief: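 Vehicle-normalised growth inhibition of a repair- or checkpoint-altered yeast strain following compound treatment.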

[14] = NCI Yeast Anticancer Drug Screen. Data for the sgs1 strain (AID 173);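 further: 0% = growth of vehicle-only control cultures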; details: S. cerevisiae sgs1 mutant, active compounds read high
Method in brief: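 Screen format: yeast with repair or checkpoint alterations, compound exposure, growth read relative to vehicle.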

[15] = NCI Yeast Anticancer Drug Screen. Data for the mlh1 rad18 strain (AID 175); details: S. cerevisiae mlh1 rad18 strain growth inhibition, active compounds read high
Method in brief: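 Vehicle-treated cultures served as the reference for growth inhibition in a yeast strain carrying DNA damage repair alterations exposed to each compound.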

[16] = NCI Yeast Anticancer Drug Screen. Data for the rad18 strain (AID 177); details: S. cerevisiae rad18 mutant growth inhibition, active compounds read high
Method in brief: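 Test articles were incubated with altered yeast defective in DNA damage repair. Results are given as inhibition of growth versus vehicle.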

[17] = at 5.0 µM (retest, dose inferred, filed as 0.5)
[18] = at 50.0 µM (retest, dose inferred, filed as 5.0)

Measured: growth inhibition

CC(C)(C)N=C(NO)c1ccccc1
active: [5]; at 50.0 µM 70.2% | [8]; at 50.0 µM 74% | [14]; at 100.0 µM 76% | [15]; [18] 76% | [15]; at 50.0 µM 81.4% | [16]; at 100.0 µM 82%
inactive: [1]; at 1.2 µM 0% | [1]; at 3.7 µM 1% | [1]; at 11.0 µM 8% | [1]; at 33.0 µM 25% | [1]; at 100.0 µM 68% | [2]; at 1.2 µM 0% | [2]; at 3.7 µM 0% | [2]; at 11.0 µM 5% | [2]; at 33.0 µM 8% | [2]; at 100.0 µM 45% | [3]; at 1.2 µM 0% | [3]; at 3.7 µM 3% | [3]; at 11.0 µM 14% | [3]; at 33.0 µM 35% | [3]; at 100.0 µM 63% | [4]; at 1.2 µM -2% | [4]; at 3.7 µM 1% | [4]; at 11.0 µM 2% | [4]; at 33.0 µM 27% | [4]; at 100.0 µM 57% | [5]; at 1.2 µM -2% | [5]; at 3.7 µM -1% | [5]; [17] -6% | [5]; at 11.0 µM 2% | [5]; at 33.0 µM 14% | [5]; [18] 41% | [5]; at 100.0 µM 55% | [6]; at 1.2 µM -3% | [6]; at 3.7 µM 0% | [6]; [17] -2% | [6]; at 11.0 µM 2% | [6]; at 33.0 µM 12% | [6]; [18] 2% | [6]; at 50.0 µM 2.9% | [6]; at 100.0 µM 53% | [7]; at 1.2 µM -3% | [7]; at 3.7 µM -3% | [7]; at 11.0 µM 0% | [7]; at 33.0 µM 10% | [7]; at 100.0 µM 46% | [8]; [17] 7% | [8]; [18] 55% | [9]; at 1.2 µM -9% | [9]; at 3.7 µM -7% | [9]; at 11.0 µM -2% | [9]; at 33.0 µM -4% | [9]; at 100.0 µM 47% | [10]; [17] 8% | [10]; [18] 49% | [10]; at 50.0 µM 43.7% | [11]; at 1.2 µM -6% | [11]; at 3.7 µM -9% | [11]; [17] -11% | [11]; at 11.0 µM -4% | [11]; at 33.0 µM -9% | [11]; [18] 42% | [11]; at 50.0 µM 0.3% | [11]; at 100.0 µM 27% | [12]; at 1.2 µM 1% | [12]; at 3.7 µM 1% | [12]; at 11.0 µM 8% | [12]; at 33.0 µM 20% | [12]; at 100.0 µM 67% | [13]; at 1.2 µM 3% | [13]; at 3.7 µM 1% | [13]; at 11.0 µM 7% | [13]; at 33.0 µM 20% | [13]; at 100.0 µM 64% | [14]; at 1.2 µM 1% | [14]; at 3.7 µM 7% | [14]; at 11.0 µM 14% | [14]; at 33.0 µM 39% | [15]; [17] 3% | [16]; at 1.2 µM 1% | [16]; at 3.7 µM -1% | [16]; at 11.0 µM 38% | [16]; at 33.0 µM 38%

CCOC1=C/C(=N\Nc2ccc([N+](=O)[O-])cc2)CCC1
active: [3]; at 11.0 µM 70% | [3]; at 33.0 µM 87% | [7]; at 33.0 µM 73% | [11]; at 50.0 µM 95% | [15]; [18] 87%
inactive: [1]; at 1.2 µM 0% | [1]; at 3.7 µM 8% | [1]; at 11.0 µM 29% | [1]; at 33.0 µM 69% | [1]; at 100.0 µM 26% | [2]; at 1.2 µM 0% | [2]; at 3.7 µM 7% | [2]; at 11.0 µM 9% | [2]; at 33.0 µM 24% | [2]; at 100.0 µM 18% | [3]; at 1.2 µM 3% | [3]; at 3.7 µM 20% | [3]; at 100.0 µM 58% | [4]; at 1.2 µM 3% | [4]; at 3.7 µM 9% | [4]; at 11.0 µM 18% | [4]; at 33.0 µM 22% | [4]; at 100.0 µM 10% | [5]; at 1.2 µM 3% | [5]; at 3.7 µM 10% | [5]; [17] 17% | [5]; at 11.0 µM 22% | [5]; at 33.0 µM 30% | [5]; [18] 51% | [5]; at 50.0 µM 23.4% | [5]; at 100.0 µM 10% | [6]; at 1.2 µM 0% | [6]; at 3.7 µM 5% | [6]; [17] 1% | [6]; at 11.0 µM 19% | [6]; at 33.0 µM 31% | [6]; [18] 67% | [6]; at 50.0 µM 37.9% | [6]; at 100.0 µM 11% | [7]; at 1.2 µM 2% | [7]; at 3.7 µM 9% | [7]; at 11.0 µM 27% | [7]; at 100.0 µM 33% | [8]; [17] 10% | [8]; [18] 21% | [8]; at 50.0 µM 48.6% | [9]; at 1.2 µM -1% | [9]; at 3.7 µM -6% | [9]; at 11.0 µM 21% | [9]; at 33.0 µM 15% | [9]; at 100.0 µM -5% | [10]; [17] 5% | [10]; [18] 10% | [10]; at 50.0 µM 29.5% | [11]; at 1.2 µM -3% | [11]; at 3.7 µM 4% | [11]; [17] -1% | [11]; at 11.0 µM 11% | [11]; at 33.0 µM 15% | [11]; [18] 33% | [11]; at 100.0 µM 18% | [12]; at 1.2 µM -1% | [12]; at 3.7 µM 3% | [12]; at 11.0 µM 7% | [12]; at 33.0 µM 24% | [12]; at 100.0 µM 11% | [13]; at 1.2 µM 0% | [13]; at 3.7 µM 5% | [13]; at 11.0 µM 11% | [13]; at 33.0 µM 17% | [13]; at 100.0 µM 7% | [14]; at 1.2 µM 1% | [14]; at 3.7 µM 3% | [14]; at 11.0 µM 18% | [14]; at 33.0 µM 50% | [14]; at 100.0 µM 20% | [15]; [17] 21% | [15]; at 50.0 µM 41.7% | [16]; at 1.2 µM 4% | [16]; at 3.7 µM 8% | [16]; at 11.0 µM 30% | [16]; at 33.0 µM 62% | [16]; at 100.0 µM 55%
